Screening results from PubChem.
IMPase Li inh: qHTS Assay for Identifying the Cell-Membrane Permeable IMPase Inhibitors: Potentiation with Lithium; CHO-M1 cells, IP1 TR-FRET (IP-One), carbachol + lithium; Potency, µM (titrated, usually from 59.4 µM), inactives show at the top dose activity, negative = IMPase inhibition, actives largely listed as inhibitors; 210,000 tested, 0.35% active; AID 1457, 2008; active = well fitted curve in the direction sought with a large enough effect; inconclusive = small, poorly fitted or top-dose-only effect, or another doubt; inactive = no such curve, though single readings can be large; an effect the other way counts as inactive or inconclusive;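 also: IP1 builds up when IMPase is blocked and the TR-FRET signal falls; potency is read from the fitted curve at half-maximal effect; plate controls were basal vehicle for no effect and high inhibitor control for full effect; nearly all actives have a fitted effect of over 50% in size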
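CHO cells stably expressing M1 receptor (2000/well) were cultured 16–30 h, then exposed to compounds with a small lithium addition for 30 min at 37C. IP1 was measured by TR-FRET competition; AC50 from Hill fits.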
IMPase inh: qHTS Assay for Identifying the Cell-Membrane Permeable IMPase Inhibitors; CHO-M1 cells, IP1 accumulation, HTRF TR-FRET ratio; inhibition (IP1 accumulation), % at 46.1 µM; 120,000 tested, under 10 active; active = well fitted curve in the direction sought with a large enough effect in the signal ratio, not every such curve was filed as active; inconclusive = small, poorly fitted or top-dose-only effect, or a change in a side signal; inactive = no such curve, though single readings can be large or run the other way; the % refers to the signal ratio;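 also: cells stimulated with carbachol in lithium chloride buffer; plate controls were DMSO basal wells for no effect and reference inhibitor wells for full effect; higher means more IMPase inhibition seen as more IP1 and lower FRET ratio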
Target sequence (P97697 whole entry, looked up): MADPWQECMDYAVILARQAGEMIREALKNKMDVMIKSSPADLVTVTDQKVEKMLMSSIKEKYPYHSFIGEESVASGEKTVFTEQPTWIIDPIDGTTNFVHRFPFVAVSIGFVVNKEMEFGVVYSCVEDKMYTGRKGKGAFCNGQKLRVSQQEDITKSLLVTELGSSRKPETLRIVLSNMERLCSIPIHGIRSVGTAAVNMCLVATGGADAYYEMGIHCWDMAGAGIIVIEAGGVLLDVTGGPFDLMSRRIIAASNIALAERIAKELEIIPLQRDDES
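Measured: the HTRF emission ratio (665/620 nm) plus the 620 nm donor channel, each fitted to the Hill equation to give AC50. Cells were CHO-M1 given compounds up to 46 uM and a 30 min carbachol stimulation at 37C.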
PNC inhibitor: High Content Assay for Compounds that inhibit the Assembly of the Perinucleolar Compartment; PC3M PTB-GFP, PNC prevalence imaging, 16 h; stronger effect = lower value; activity change (PNC), negative = inhibition, % at 10 µM; 140,000 tested, 3.1% active; AID 2417, 2010;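 active = readout at or below -70, meaning at least 70% loss of cells showing the perinucleolar compartment, a nuclear body marking cancer cells; inconclusive = readout between -30 and a set limit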;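 also: plate controls were DMSO wells for no effect and camptothecin positive control wells for full effect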
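Read-out is percentage of cells bearing a perinucleolar compartment, from automated 20x imaging of fixed, Hoechst-stained PC3M PTB-GFP cells. Cells were seeded 4 h, then exposed 16 h to compound (23 nl of library stock) in duplicate plates.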
HPGD block: qHTS Assay for Inhibitors of HPGD (15-Hydroxyprostaglandin Dehydrogenase). 15-hydroxyprostaglandin dehydrogenase [NAD(+)] (Homo sapiens), P15428. AID 894, 2007. purified HPGD, NADH fluorescence kinetic, PGE2 substrate. Potency, µM, without a hit: at the highest dose activity change, negative = inhibition, usual class: inhibitors. 150,000 tested, 4.3% active; also: potency is read from the fitted curve at half-maximal effect
Target sequence (P15428 whole entry, looked up): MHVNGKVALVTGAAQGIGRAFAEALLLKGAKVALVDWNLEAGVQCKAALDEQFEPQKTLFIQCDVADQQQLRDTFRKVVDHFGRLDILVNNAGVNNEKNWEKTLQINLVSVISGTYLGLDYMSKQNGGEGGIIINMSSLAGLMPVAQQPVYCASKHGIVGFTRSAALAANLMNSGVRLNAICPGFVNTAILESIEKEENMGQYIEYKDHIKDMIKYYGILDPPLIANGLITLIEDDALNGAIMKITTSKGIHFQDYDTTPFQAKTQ
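NADH formation kinetics: reaction with 30 uM PGE2 and 1 mM NAD+ (final), 20 nM enzyme, Tris-HCl pH 8 with Tween 20, after 15 min compound preincubation at room temperature. Fluorescence change, last versus first of five reads.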
NPSR antagonist: qHTS Assay for Antagonists of the Neuropeptide S Receptor: cAMP Signal Transduction | Q6W5P4 | CHO-NPSR cells, cAMP TR-FRET, antagonist mode | Potency, µM (series often up to 38.3 µM), without a hit: top-dose activity change, negative = inhibition, actives largely listed as inhibitors | 220,000 tested, 1% active; active = well fitted curve in the direction sought with a large enough effect; inconclusive = small, poorly fitted or top-dose-only effect, or another doubt; inactive = no such curve, though single readings can be large; an effect the other way counts as inactive or inconclusive; also: potency is read from the fitted curve at half-maximal effect; nearly all actives have a fitted effect of over 50% in size
ALDH1A1 inh: qHTS Assay for Inhibitors of Aldehyde Dehydrogenase 1 (ALDH1A1); Aldehyde dehydrogenase 1A1 (Homo sapiens), P00352; Purified ALDH1A1, NADH fluorescence, propionaldehyde substrate; Potency, µM (doses to about 75.3 µM), for the others: at the top dose activity, negative = inhibition, usual class: inhibitors; 220,000 tested, 7.3% active; AID 1030, 2008;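 also: potency is read from the fitted curve at half-maximal effect; plate controls were no enzyme wells and a reference inhibitor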
* marks the source's active call; other numbers are inactive results; ? = inconclusive; · = no result given; [ ] = another dose, or the depositor's remark. Rows were chosen to be rich in hits. Some 11% of all compounds tested hit in one or more screens of this group. Unless noted, calls follow the shape of the dose curve; as a rule, active = well fitted inhibition curve with a large enough effect (not every such curve was filed as active); inconclusive = small, poorly fitted or top-dose-only effect, or another doubt; inactive = no such curve, though single readings can be large or run the other way. Unless noted, % is scaled to controls: 0 for no effect and ±100 for the full control effect.

SMILES	IMPase Li inh	IMPase inh	PNC inhibitor	HPGD block	NPSR antagonist	ALDH1A1 inh
COc1ccccc1CNC(=O)CSc1ccc(C)cc1	20%	·	?	14µM*	2%	1%
COC(=O)[C@@]1(Cc2ccccc2)C=C[C@@H](C)N1C(=O)c1ccccc1	7%	·	·	-24%	·	40µM*
Cc1ccc(C)n1-c1c(C(=O)NN)cnn1-c1ccccc1	1%	·	·	·	1%	3.2µM*
S=c1[nH]nc(-c2ccco2)n1/N=C/C(Cl)=C/c1ccccc1	·	·	·	·	?	-5%
O=C(CN1C(=O)C2C3C=CC(C3)C2C1=O)NCc1ccco1 (configuration not stated)	-3%	-10	-26	-7%	3%[46.1 µM]	-3%
CCn1cc(C(=O)NCc2ccccc2Cl)cn1	-6%	·	?	32µM*	12%	7%
Nc1ccnc(C(F)(F)F)c1C(=O)c1ccccc1	-11%[38.3 µM]	10	-82*	-9%	-8%[46.1 µM]	-7%
N#Cc1c(-c2ccccc2)nc(SCC(=O)Nc2nnc(C(F)(F)F)s2)[nH]c1=O	11µM*	·	·	·	-44%	-5%
COc1cccc(NC(=S)N(CCCN2CCN(C)CC2)Cc2ccco2)c1	4%	·	·	·	5%	2%
Cc1ccccc1NN1C(=O)C=CC1=O	10%[38.3 µM]	-2[1.84 µM]	?	-2%	-3%[46.1 µM]	4%
N=C1/C(=C\c2coc3ccc(O)cc3c2=O)C(=O)N=C2SC=CN12	·	·	·	·	9%	16µM*
O=C(CC1=NCCNC(c2ccccc2)C1)c1ccccc1O (configuration not stated)	-10%[38.3 µM]	4	31	25µM*	?	18µM*
CC(=O)Nc1ccc(-c2cc(-c3ccc(NC(C)=O)cc3)nc(-c3ccc(NC(C)=O)cc3)n2)cc1	?	·	11	?	-28%	?
NC(=S)N/N=C/c1coc2cc(Br)ccc2c1=O	·	·	·	·	-26%	2µM*
CNC(=O)CN(c1cc(C)ccc1OC)S(=O)(=O)c1ccc(C)cc1	11%[38.3 µM]	0	6	-11%	-10%[46.1 µM]	0%
O=C(O)c1cccc(NC(=S)N/N=C/c2ccccn2)c1	15%	·	·	·	4%	20µM*
Cc1nn(CC(=O)Nc2ccc(C(=O)N3CCCC3)cc2)c(=O)c2ccccc12	18%[38.3 µM]	-3	-4	14µM*	-4%[46.1 µM]	-15%
COc1cc2c(cc1OC)CN(c1ccc(-c3ccccc3OC)nn1)CC2	12%[38.3 µM]	6	-17	35µM*	-4%[46.1 µM]	-2%
COc1ccc(Br)c2oc(S)cc(=O)c12	-6%	·	42	-16%	-29%	?
Cc1occc1-c1nnc(SCC(=O)NCc2ccco2)n1CC(C)C	-11%[38.3 µM]	1	1	-13%	-17%[46.1 µM]	?
Cc1ccc(/C=C2\CCC(C3CCCC3)C2=O)cc1 (configuration not stated)	8%	·	-11	-17%	-8%	-12%
CCCCCCCCc1nc(=S)[nH][nH]1	-2%	4	-6	16µM*	2%[46.1 µM]	13µM*
CCOC(=O)c1ccc(CNC(=O)C2CCCCC2C(=O)OCC(F)(F)F)o1 (configuration not stated)	2%[38.3 µM]	?	59	-8%	-5%[46.1 µM]	?
Cc1ccc(NC(=O)COc2ccc(C3SCCS3)cc2)cc1	8%	·	?	-5%	7%	5%
O=C1Nc2ccc(Cl)cc2/C1=C/C1CC=CCC1 (configuration not stated)	0%	·	22	-18%	-40%	-13%
SMILES	IMPase Li inh	IMPase inh	PNC inhibitor	HPGD block	NPSR antagonist	ALDH1A1 inh
COc1ccc(CNC(=O)c2cc(SC)ccc2Cl)cc1OC	8%	·	·	·	8%	9%
C[C@@H]1CC=C[C@H]2[C@H]1C(=O)N(Cc1ccccc1)[C@H]2c1ccc(F)c(/C=C/c2ccccc2)c1	·	·	·	·	-58%	·
COC(=O)C(Cc1ccc(O)cc1)NC(=O)c1ccccc1OC (configuration not stated)	21%[38.3 µM]	-7	-5	-11%	-3%[46.1 µM]	28µM*
CCCOc1ccc(N2C(=O)CC(N3CCOCC3)C2=O)cc1 (configuration not stated)	0%[38.3 µM]	4	?	-7%	11%[46.1 µM]	25µM*
Cc1noc(C)c1S(=O)(=O)N1CCC2(CC1)OCCO2	-4%[38.3 µM]	3	-22	-7%	-2%[46.1 µM]	14%
O=C(COC(=O)C1CCN(C(=O)c2ccc(Cl)cc2)CC1)NC1CCS(=O)(=O)C1 (configuration not stated)	-2%	·	·	·	17%	5%
N=C1/C(=C/c2coc3ccccc3c2=O)C(=O)N=C2SC(c3ccco3)=NN12	·	·	·	·	-37%	·
C/C(=N/NC(=O)C1COc2ccccc2O1)c1ccc(Br)s1 (configuration not stated)	·	·	·	·	-2%	·
Cc1nnc(SCc2cc(=O)[nH]c(=S)[nH]2)s1	-3%	·	·	·	4%	13µM*
CC(C)(C)OC(=O)NCCc1nnc(S(=O)(=O)Cc2ccc(Cl)cc2Cl)o1	0%[38.3 µM]	11	-4	2.5µM*	?	2.8µM*
CC(CCN(C)C)OC(=O)c1ccc(C(C)c2ccccc2)o1 (configuration not stated)	23%[38.3 µM]	11	-107*	-6%	4%[46.1 µM]	40µM*
CCN=c1scc(-c2ccco2)n1/N=C/c1ccc(OC)c(O)c1	-1%[38.3 µM]	16	-11	-11%	-30%[46.1 µM]	?
CCC1CCCCN1C(=O)CSc1nnc(-c2ccc(Cl)cc2)o1 (configuration not stated)	11%[38.3 µM]	1	-29	-18%	-9%[46.1 µM]	5%
CCCOC(=O)c1ccc(NC(=O)c2c(Cl)ccc(Cl)c2OC)cc1	14%	·	10	-8%	-38%	?
O=C(NNc1ccc(Cl)cc1)C1CCC1	·	·	·	·	-13%	-2%
O=C(COc1ccc(Br)cc1CNCCc1ccccc1)NCc1ccccc1	22%	·	·	·	-55%	?
CCOc1[nH]c(/N=C/c2ccco2)c(C#N)c1C#N	11%[38.3 µM]	-5	23	?	0%[46.1 µM]	20µM*
NC(=S)N=Nc1c(O)n(Cc2ccc(Br)cc2)c2ccccc12	-1%	1	-16	-5%	-45%	3.5µM*
COc1ccc(S(=O)(=O)NCc2ccco2)cc1-c1nnc2c3ccccc3c(C)nn12	20%[38.3 µM]	13	15	5µM*	-9%[46.1 µM]	-17%
CC(C)(C)N1CC(c2nc3ccccc3n2Cc2ccc(Cl)cc2)CC1=O (configuration not stated)	47%[38.3 µM]	3	-9	-23%	-26%[46.1 µM]	-11%
